PubChem BioAssay (Tox21)
Inconclusive results are not listed. The source made the active and inactive calls. Unless noted, the call rests on the fitted dose curve; in most records, active means well fitted curve in the direction sought with a large enough effect in the repeat runs; inconclusive means weak or mixed curves; inactive means no such curve, though single readings can be large; an effect the other way counts as inactive or inconclusive.

Columns and labels:
[1] = qHTS assay to identify small molecule agonists of the vitamin D receptor (VDR) signaling pathway - cell viability counter screen (AID 743224); further: series mostly up to about 63 µM; nearly all actives have a fitted effect of over 50% in size
In short: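 Plated VDR-bla cells (4 h, 37C) received compound, incubated 16 h, then LiveBLAzer substrate 2 h RT; CellTiter-Glo added afterwards, luminescence read at 30 min.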

[2] = qHTS assay to identify small molecule antagonists of the vitamin D receptor (VDR) signaling pathway - cell viability counter screen (AID 743225); further: nearly all actives have a fitted effect of over 50% in size
In short: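 Same-well multiplex: following 16 h treatment of HEK 293T cells carrying a UAS-driven beta-lactamase reporter with compound and agonist (3 nM final), and a 2 h FRET substrate step, CellTiter-Glo was added and luminescence read after 30 min.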

[3] = qHTS assay to identify small molecule agonists of the NFkB signaling pathway (AID 1159509; active means well fitted curve in the direction sought with a large enough effect in the signal ratio in the repeat runs, not every such curve was filed as active; the % refers to the signal ratio; further: series mostly up to about 61 µM)
In short: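 NFkB-bla ME-180 cells carry a beta-lactamase reporter under an NF-kB response element. They were plated overnight, then exposed to compounds for 5 h at 37 C. Read-out is LiveBLAzer FRET after 1.5 hr at room temperature (405 nm excitation; 460/530 nm emission).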

[4] = qHTS assay to identify small molecule agonists of the endoplasmic reticulum stress response signaling pathway (AID 1159516; active means well fitted activation curve with a large enough effect in the signal ratio in the repeat runs, not every such curve was filed as active; the % refers to the signal ratio)
In short: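 An ESRE-bla HeLa cell assay: compounds were pin-transferred from DMSO onto overnight-plated cells and left 5 hr at 37 C. Substrate was then loaded for 2 hr at room temperature before reading fluorescence at 460 nm and 530 nm.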

[5] = qHTS assay to identify small molecule antagonists of the retinoid-related orphan receptor gamma (ROR-gamma) signaling pathway - cell viability counter screen (AID 1159520); further: nearly all actives have a fitted effect of over 50% in size
In short: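 Cytotoxicity was read from cellular ATP (CellTiter-Glo luminescence) after 16 hr at 37 C with 1 uM doxycycline induction. The inducer was added 2 hr after compound transfer to Tet-on ROR gamma CHO cells.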

[6] = biological target: Nuclear receptor ROR-gamma (Homo sapiens) (UniProt P51449); experiment: qHTS assay to identify small molecule antagonists of the retinoid-related orphan receptor gamma (ROR-gamma) signaling pathway (AID 1159521;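 further: CHO cells with doxycycline inducible ROR-gamma driving an RORE luciferase reporter; top concentration of the series differs between compounds; nearly all actives have a fitted effect of over 50% in size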)
In short: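 Inducible-expression reporter assay: doxycycline (1 uM final) switched on RORγ in CHO cells bearing a ROR response element-luciferase construct, with test compounds present from 2 h beforehand. Decreased luminescence after 16 h defined antagonist activity.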

[7] = qHTS assay to identify small molecule agonists of the AP-1 signaling pathway - cell viability counter screen (AID 1159525; calls by dose curve; further: nearly all actives have a fitted effect of over 55% in size)
In short: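 Luminescent ATP readout (Cell Titer Glo, 30 min RT), normalised to DMSO and tetra n-octyl ammonium bromide controls. Cells were ME-180 AP-1-bla in 0.5% dialyzed FBS Opti-MEM, with a 5 h, 37 °C compound exposure.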

[8] = qHTS assay to identify small molecule agonists of the AP-1 signaling pathway (AID 1159526; calls by dose curve)
[9] = biological target: Retinoic acid receptor RXR-alpha (Homo sapiens) (UniProt P19793); experiment: qHTS assay to identify small molecule agonists of the RXR signaling pathway (AID 1159527; calls by dose curve; further: nearly all actives have a fitted effect of over 35% in size)
In short: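 Compounds in DMSO were added to RXR-alpha-UAS-bla HEK 293T cells kept in 2% charcoal-stripped serum, and incubated 16 hr at 37 C with 5% CO2. Reporter signal came from a 2 hr B/G FRET substrate step.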

[10] = qHTS assay to identify small molecule agonists of the RXR signaling pathway - cell viability counter screen (AID 1159529)
In short: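 Counter screen: CellTiter-Glo luminescence. Cells: RXR-alpha-UAS-bla HEK 293T. Medium: 2% charcoal-stripped FBS. Treatment: 16 h, 37 C. Reagent incubation: 30 min, RT.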

[11] = qHTS assay to identify small molecule antagonists of the retinoid acid receptor (RAR) signaling pathway - cell viability counter screen (AID 1159551); further: nearly all actives have a fitted effect of over 35% in size
In short: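 Retinol-stimulated (1 uM final) C3RL4 cells, compound 6 h, 37 C; readout CellTiter-Glo luminescence (ATP) after 30 min RT incubation.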

[12] = qHTS assay to identify small molecule antagonists of the retinoic acid receptor (RAR) signaling pathway (AID 1159552; further: nearly all actives have a fitted effect of over 50% in size)
In short: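 Antagonism of retinol-induced RARE reporter activity was measured in C3RL4 cells. Exposure to compounds and 1 uM final retinol lasted 6 hr at 37 C, with luminescence as endpoint.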

[13] = qHTS assay to identify small molecule agonists of the retinoic acid receptor (RAR) signaling pathway (AID 1159553)
In short: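 Reporter readout comes from luciferase under RARE control in C3RL4 cells; compound exposure lasts 6 hr at 37 C in 5% CO2, and luminescence is recorded following a 30 min room-temperature incubation with reagent.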

[14] = qHTS assay to identify small molecule agonists of the endoplasmic reticulum stress response signaling pathway - cell viability counter screen (AID 1159517; calls by dose curve)
In short: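 HeLa cells carrying an ESRE-driven beta-lactamase reporter receive compound for 5 hr at 37 C. Cell viability is then gauged with CellTiter-Glo by luminescence, 30 min at room temperature.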

Measured: Potency

Chain of Retinoic acid receptor RXR-alpha (Homo sapiens) (P19793 whole entry, looked up): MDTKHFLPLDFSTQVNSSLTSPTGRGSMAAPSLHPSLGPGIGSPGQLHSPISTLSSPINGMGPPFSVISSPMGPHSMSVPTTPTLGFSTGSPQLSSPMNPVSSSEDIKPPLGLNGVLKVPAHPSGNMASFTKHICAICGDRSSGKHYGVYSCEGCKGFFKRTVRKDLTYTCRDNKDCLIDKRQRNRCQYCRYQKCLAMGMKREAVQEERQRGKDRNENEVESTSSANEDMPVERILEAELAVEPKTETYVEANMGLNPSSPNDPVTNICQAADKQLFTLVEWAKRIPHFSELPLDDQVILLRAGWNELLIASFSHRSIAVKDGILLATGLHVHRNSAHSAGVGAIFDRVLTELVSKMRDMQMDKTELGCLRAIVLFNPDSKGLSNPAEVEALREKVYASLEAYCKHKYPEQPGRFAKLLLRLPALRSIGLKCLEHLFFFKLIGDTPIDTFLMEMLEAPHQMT

CCOCCOCCOCCO
inactive: [1] | [2] | [3] | [4] | [5] | [6] | [7] | [8] | [9] | [10] | [11] | [12] | [13]

NC(=S)NNC(N)=S
inactive: [1] | [2] | [3] | [4] | [14] | [5] | [6] | [7] | [8] | [9] | [10] | [11] | [12] | [13]

Cc1ccc(S(=O)(=O)N=C=O)cc1
inactive: [1] | [2] | [3] | [4] | [5] | [6] | [7] | [8] | [9] | [10] | [11] | [13]

CN/C(=C\[N+](=O)[O-])NCCSCc1csc(CN(C)C)n1
inactive: [1] | [2] | [3] | [4] | [14] | [5] | [6] | [7] | [8] | [9] | [11]

c1ccc(Oc2ccccc2)cc1
inactive: [1] | [2] | [3] | [14] | [5] | [6] | [7] | [8] | [9] | [11] | [12] | [13]

CCNC(=S)NCC
inactive: [1] | [2] | [3] | [14] | [5] | [6] | [7] | [8] | [9] | [11]

CCCCCCO
inactive: [1] | [2] | [3] | [4] | [14] | [5] | [6] | [7] | [8] | [9] | [10] | [11] | [12] | [13]

NCCN1CCNCC1
inactive: [1] | [2] | [3] | [4] | [5] | [6] | [7] | [8] | [9] | [10] | [11] | [12] | [13]

CC(=O)c1ccc(O)cc1
inactive: [1] | [2] | [3] | [5] | [6] | [7] | [8] | [9] | [10] | [11]
